Source: PubChem BioAssay AID1159580 (chemical genetic matrix, 2015)
Several values for one entry are separate records, joined by “and”; a condition that tells them apart may be missing. Identical values can stand only once. Screen size: about 5,500 compounds; about 2,000 (36%) were called active. Inconclusive results (about 18%) are left out. No stated cut-off is given here; in the data, active means normalized growth mostly below about 0.91 (no sharp cut-off); inconclusive means no clear call, values can overlap the other calls; inactive means mostly above about 0.92. The list shows a part of the results.

Experiment: chemical genetic growth profiling, strain panel (AID 1159580);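 further: tested at 20 µM; growth read once vehicle control cultures reached saturation at 30 °C; 1 = growth at the plate median or of vehicle wells; lower values mean less growth of the strain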
Settings: S. cerevisiae deletion strains, growth OD

Measured: normalized growth

COc1ccc([C@@H](C)C(=O)c2ccc(O)cc2O)cc1
active: locus YDR137W, strain rgp1, active compounds read low 0.797 | locus YGL086W, strain mad1, active compounds read low 0.921 | locus YKR001C, strain vps1, active compounds read low 0.798 | locus YLR039C, strain RIC1, active compounds read low 1.57 [resistant] | locus YLR262C, strain YPT6 (second series), active compounds read low 0.788 | locus YLR330W, strain CHS5, active compounds read low 0.888 | locus YLR418C, strain cdc73, active compounds read low 0.796 | locus YNL307C, strain MCK1, active compounds read low 0.761 | locus YOL147C, strain pex11, active compounds read low 0.931 | locus YOR184W, strain ser1, active compounds read low 0.866 | locus YOR270C, strain vph1, active compounds read low 0.737 | locus YPR163C, strain tif3, active compounds read low 0.86
inactive: locus YAL021C, strain ccr4, active compounds read low 0.987 | locus YAL026C, strain drs2, active compounds read low 0.969 | locus YAL030W, strain snc1, active compounds read low 0.983 | locus YBL061C, strain skt5, active compounds read low 0.976 | locus YBR009C, strain hhf1, active compounds read low 0.962 | locus YBR021W, strain FUR4, active compounds read low 0.996 | locus YBR023C, strain chs3, active compounds read low 0.974 | locus YBR171W, strain sec66, active compounds read low 0.95 | locus YBR229C, strain ROT2, active compounds read low 0.982 | locus YBR231C, strain swc5, active compounds read low 0.983 | locus YBR279W, strain paf1, active compounds read low 0.978 | locus YCL011C, strain gbp2, active compounds read low 0.987 | locus YCL016C, strain dcc1, active compounds read low 0.985 | locus YCL029C, strain bik1, active compounds read low 0.96 | locus YCL061C, strain MRC1, active compounds read low 0.994 | locus YCL069W, strain vba3, active compounds read low 0.955 | locus YCR088W, strain abp1, active compounds read low 0.967 | locus YDL005C, strain med2, active compounds read low 0.969 | locus YDL035C, strain GPR1, active compounds read low 0.98 | locus YDL040C, strain nat1, active compounds read low 0.97 | locus YDL074C, strain BRE1, active compounds read low 0.927 | locus YDL101C, strain DUN1, active compounds read low 0.955 | locus YDL185W, strain tfp1, active compounds read low 0.959 | locus YDL192W, strain arf1, active compounds read low 0.931 | locus YDR001C, strain nth1, active compounds read low 0.979 | locus YDR069C, strain doa4, active compounds read low 0.965 | locus YDR101C, strain arx1, active compounds read low 0.961 | locus YDR159W, strain sac3, active compounds read low 0.969 | locus YDR162C, strain NBP2, active compounds read low 0.937 | locus YDR195W, strain ref2 1.11 | locus YDR297W, strain sur2, active compounds read low 0.994 | locus YDR318W, strain mcm21, active compounds read low 0.93 | locus YDR334W, strain swr1, active compounds read low 0.957 | locus YDR335W, strain msn5, active compounds read low 0.968 | locus YDR388W, active compounds read low 0.969 | locus YDR392W, strain spt3, active compounds read low 0.749 | locus YDR502C, strain sam2, active compounds read low 0.931 | locus YEL003W, strain gim4, active compounds read low 0.962 | locus YEL037C, strain rad23, active compounds read low 0.966 | locus YEL061C, strain CIN8 (second series), active compounds read low 0.957 | locus YER015W, strain faa2, active compounds read low 0.986 | locus YER016W, strain bim1, active compounds read low 0.973 | locus YER110C, active compounds read low 0.969 | locus YER111C, strain swi4, active compounds read low 0.965 | locus YER155C, strain BEM2 (second series), active compounds read low 0.952 | locus YER155C, strain BEM2, active compounds read low 0.971 | locus YER167W, strain BCK2, active compounds read low 0.973 | locus YFR010W, strain ubp6, active compounds read low 0.979 | locus YGL078C, strain dbp3, active compounds read low 0.981 | locus YGL167C, strain pmr1, active compounds read low 0.96 | locus YGL173C, strain kem1, active compounds read low 0.959 | locus YGL227W, strain vid30, active compounds read low 0.983 | locus YGL240W, strain doc1, active compounds read low 0.991 | locus YGL248W, strain PDE1, active compounds read low 0.939 | locus YGL253W, strain hxk2, active compounds read low 0.976 | locus YGR135W, strain pre9, active compounds read low 0.948 | locus YGR252W, strain gcn5, active compounds read low 0.92 | locus YHR013C, strain ard1, active compounds read low 0.944 | locus YHR027C, strain rpn1, active compounds read low 0.964 | locus YHR030C, strain SLT2, active compounds read low 0.991 and 0.996 | locus YHR079C, strain IRE1 (second series), active compounds read low 0.971 | locus YHR079C, strain IRE1, active compounds read low 0.978 | locus YHR094C, strain hxt1, active compounds read low 0.977 | locus YHR129C, strain ARP1, active compounds read low 0.959 | locus YHR142W, strain chs7, active compounds read low 0.929 | locus YHR200W, strain rpn10, active compounds read low 0.982 | locus YIL066C, strain RNR3, active compounds read low 0.961 | locus YIL073C, strain SPO22, active compounds read low 0.955 | locus YIL125W, strain kgd1, active compounds read low 0.98 | locus YIR030C, strain dcg1, active compounds read low 0.973 | locus YJL092W, strain hpr5, active compounds read low 0.978 | locus YJL095W, strain BCK1 (second series), active compounds read low 0.987 | locus YJL095W, strain BCK1, active compounds read low 0.864 and 0.977 | locus YJL115W, strain asf1, active compounds read low 0.98 | locus YJL129C, strain trk1, active compounds read low 0.878 | locus YJL134W, strain LCB3, active compounds read low 0.989 | locus YJL154C, strain vps35, active compounds read low 0.955 | locus YJL164C, strain tpk1, active compounds read low 0.965 | locus YJL166W, strain qcr8, active compounds read low 0.965 | locus YJL168C, strain set2, active compounds read low 0.97 | locus YJL187C, strain SWE1 (second series), active compounds read low 0.953 | locus YJL187C, strain SWE1, active compounds read low 0.97 | locus YJR043C, strain POL32, active compounds read low 1.03 | locus YJR066W, strain TOR1, active compounds read low 0.873 | locus YKL009W, strain mrt4, active compounds read low 0.963 | locus YKL068W, active compounds read low 0.974 | locus YKL085W, strain MDH1 (second series), active compounds read low 0.97 | locus YKL085W, strain MDH1, active compounds read low 0.97 | locus YKL160W, strain elf1, active compounds read low 0.975 | locus YKR026C, strain gcn3, active compounds read low 0.97 | locus YKR091W, strain srl3, active compounds read low 0.981 | locus YLL001W, strain dnm1, active compounds read low 0.966 | locus YLL026W, active compounds read low 0.988 | locus YLL041C, strain sdh2, active compounds read low 0.953 | locus YLR027C, strain aat2, active compounds read low 0.991 | locus YLR058C, strain SHM2, active compounds read low 0.977 | locus YLR102C, strain apc9, active compounds read low 0.969 | locus YLR113W, strain HOG1, active compounds read low 1.01 | locus YLR221C, strain rsa3, active compounds read low 0.971 | locus YLR258W, strain gsy2, active compounds read low 0.954 | locus YLR262C, strain YPT6, active compounds read low 0.738 | locus YLR268W, strain sec22, active compounds read low 0.968 | locus YLR320W, strain mms22, active compounds read low 0.895 | locus YLR342W, strain FKS1, active compounds read low 0.96 | locus YLR357W, strain rsc2, active compounds read low 1.03 | locus YLR370C, strain arc18, active compounds read low 0.974 | locus YLR371W, strain rom2, active compounds read low 0.921 | locus YLR384C, strain iki3, active compounds read low 0.982 | locus YML016C, strain PPZ1, active compounds read low 0.981 | locus YML032C, strain rad52, active compounds read low 0.919 | locus YML120C, strain ndi1, active compounds read low 0.976 | locus YML124C, strain tub3, active compounds read low 0.968 | locus YMR058W, strain fet3, active compounds read low 0.979 | locus YMR078C, strain ctf18, active compounds read low 0.955 | locus YMR125W, strain sto1, active compounds read low 0.961 | locus YMR129W, active compounds read low 0.983 | locus YMR205C, strain PFK2, active compounds read low 0.914 | locus YMR223W, strain ubp8, active compounds read low 0.944 | locus YMR231W, strain pep5, active compounds read low 0.972 | locus YMR307W, strain GAS1, active compounds read low 0.692 | locus YNL067W, strain RPL9B, active compounds read low 0.967 | locus YNL071W, strain lat1, active compounds read low 0.948 | locus YNL153C, strain GIM3, active compounds read low 0.953 | locus YNL183C, strain NPR1, active compounds read low 0.915 | locus YNL209W, strain ssb2, active compounds read low 0.975 | locus YNL233W, strain BNI4, active compounds read low 0.934 | locus YNL248C, strain rpa49, active compounds read low 0.976 | locus YNL250W, strain rad50, active compounds read low 1.01 | locus YNL271C, strain bni1, active compounds read low 0.975 | locus YNL298W, strain CLA4, active compounds read low 0.945 | locus YNL322C, strain KRE1 (second series), active compounds read low 0.986 | locus YNR049C, strain mso1, active compounds read low 0.963 | locus YNR052C, strain pop2, active compounds read low 0.943 | locus YOL012C, strain htz1 1.31 | locus YOR001W, strain rrp6, active compounds read low 0.953 | locus YOR061W, strain CKA2, active compounds read low 0.999 | locus YOR069W, strain VPS5, active compounds read low 0.974 | locus YOR070C, strain gyp1, active compounds read low 0.987 | locus YOR080W, strain dia2, active compounds read low 0.975 | locus YOR083W, strain WHI5, active compounds read low 0.973 | locus YOR106W, strain vam3, active compounds read low 0.97 | locus YOR136W, strain idh2, active compounds read low 0.967 | locus YOR144C, strain elg1, active compounds read low 0.961 | locus YOR231W, strain MKK1, active compounds read low 0.953 | locus YOR265W, strain rbl2, active compounds read low 0.969 | locus YOR290C, strain snf2, active compounds read low 0.982 | locus YOR316C, strain cot1, active compounds read low 0.979 | locus YPL051W, strain arl3, active compounds read low 0.975 | locus YPL078C, strain atp4, active compounds read low 0.958 | locus YPL106C, strain sse1, active compounds read low 1.02 | locus YPL240C, strain hsp82, active compounds read low 0.965 | locus YPL241C, strain CIN2, active compounds read low 0.971 | locus YPL256C, strain CLN2, active compounds read low 0.969 | locus YPR119W, strain clb2, active compounds read low 0.966 | locus YPR141C, strain kar3, active compounds read low 0.98 | locus YPR167C, strain met16, active compounds read low 0.965 | strain wtn01, active compounds read low 0.94
